Compound activity: PubChem, Broad Institute
HDAC3 inh = inhibitors of human histone deacetylase 3; O15379; recombinant HDAC3, fluorogenic peptide/trypsin coupled, fluorescence; inhibition, % at 8.3 µM; actives 0.15% (n = 320,000); in the data active means inhibition above about 26%, passing the limit was not always enough
ERAP1 HTS inh = ERAP1 (human) enzyme inhibition | recombinant ERAP1, Leu-AMC fluorescence, 60 min | Q9NZ08 | actives 0.15% (n = 340,000) | inhibition, % at 10.7 µM;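 active means mean replicate inhibition of at least 30%, or all replicates individually reaching that 30% level; inactive means mean below 30% and not every replicate reaching it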;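 further: 0% = neutral control wells and 100% = L-leucinethiol positive control wells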
SIRT5 inh = sirtuin-5 (human) deacylase inhibition; Q9NXA8; Purified SirT5, succinyl-peptide AMC, trypsin-coupled fluorescence; inhibition, % at 15 µM; actives 1.1% (n = 330,000); in the data active means inhibition above about 15%
ERp5 inh = ERp5 (human) disulfide isomerase inhibition. AID 651711. actives 0.05% (n = 350,000). Q15084. inhibition, % at 9.99 µM. ERp5 insulin aggregation, absorbance 650 nm, 90 min;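 active means mean replicate inhibition above about 25%, with every replicate also reaching it, limit read from the data, passing the limit was not always enough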
PDI turbidity = PDI (human) enzyme inhibition | P07237 | PDI insulin aggregation turbidity, A650, 90 min | inhibition, % at 10 µM | actives 0.052% (n = 350,000) | AID 588391;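 active means mean inhibition across replicates of 30% or more, whatever share of single replicates reach that level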
An asterisk follows results filed as active. Only a selection was taken, and hits are over-represented in it overall.

`COc1ccc(-c2nc3ccccc3nc2-c2ccccc2)cc1OC` gave HDAC3 inh 0, ERAP1 HTS inh 1, SIRT5 inh 17*, ERp5 inh 3 and PDI turbidity 5.
CSc1nc(-c2ccccc2)nn1C(=O)c1ccccc1 was read as HDAC3 inh inconclusive, ERAP1 HTS inh 1, SIRT5 inh -2, ERp5 inh 16 and PDI turbidity 1.
C[C@@H]1CN([C@H](C)CO)C(=O)c2cc(NC(=O)c3ccncc3)ccc2O[C@@H](C)CCCCO[C@@H]1CN(C)CC1CCCCC1 was read as ERAP1 HTS inh -2, SIRT5 inh 0 and ERp5 inh -18.
For COc1ccc(-c2ccccc2)cc1NC(=O)c1cccs1 the results were HDAC3 inh 6, ERAP1 HTS inh -1, SIRT5 inh 16*, ERp5 inh 3 and PDI turbidity -2.
`O=C1c2ccccc2C(=O)c2c1ccc1c(=O)n(C3CCCCC3)[nH]c21` gave HDAC3 inh 4, ERAP1 HTS inh 0, SIRT5 inh 19*, ERp5 inh 0 and PDI turbidity -3.
For O=C(C[C@@H]1C=C[C@@H](NC(=O)c2ccncc2)[C@@H](CO)O1)NCCc1ccncc1 the results were ERAP1 HTS inh -1, SIRT5 inh -3 and ERp5 inh 0.
C[C@@H]1CN([C@@H](C)CO)S(=O)(=O)c2ccc(Br)cc2O[C@H]1CN(C)CC1CCCC1 was read as ERAP1 HTS inh -3, SIRT5 inh 7 and ERp5 inh 2.
C[C@@H]1CN([C@@H](C)CO)C(=O)c2cc(NS(=O)(=O)c3ccc(F)cc3)ccc2O[C@@H]1CN(C)C(=O)Nc1ccc(F)cc1 was read as ERAP1 HTS inh 1, SIRT5 inh -2 and ERp5 inh -5.
Screening C[C@@H]1CN([C@@H](C)CO)C(=O)c2cccc(NS(=O)(=O)c3cn(C)cn3)c2O[C@H]1CN(C)C(=O)Nc1cccc2ccccc12 returned ERAP1 HTS inh -1, SIRT5 inh 29* and ERp5 inh -3.
Screening Cc1noc(C)c1S(=O)(=O)Nc1ccc2c(c1)C(=O)N([C@@H](C)CO)C[C@H](C)[C@@H](CN(C)Cc1ccc(C(F)(F)F)cc1)OCCCC[C@@H](C)O2 returned ERAP1 HTS inh 0, SIRT5 inh 25* and ERp5 inh 1.
`O=C(Nc1ccnn1C1CCN(C2CCC2)CC1)c1ccccc1Cl` gave HDAC3 inh 0, ERAP1 HTS inh -1, SIRT5 inh 1, ERp5 inh -1 and PDI turbidity -16.
`O=C(Nc1ccc(F)cc1)N1CC(=O)N2[C@H](C1)[C@@H](c1ccc(-c3ccc(F)cc3)cc1)[C@@H]2CO` gave ERAP1 HTS inh 0, SIRT5 inh 3 and ERp5 inh 14.
C[C@@H]1CN([C@H](C)CO)C(=O)c2cccc(NC(=O)Nc3cccc4ccccc34)c2O[C@H]1CN(C)S(=O)(=O)c1cn(C)cn1 was read as ERAP1 HTS inh 2, SIRT5 inh 1 and ERp5 inh -2.
Screening O=S(=O)(c1ccccc1F)N1CC[C@H]2[C@H](CO)Nc3ccc(-c4ccccc4)cc3[C@H]21 returned ERAP1 HTS inh 1, SIRT5 inh 9 and ERp5 inh 1.
Screening C[C@H](O)C#Cc1ccc2c(c1)O[C@@H](CN(C)Cc1ccc(-c3ccccc3)cc1)[C@@H](C)CN([C@@H](C)CO)S2(=O)=O returned ERAP1 HTS inh -1, SIRT5 inh 30* and ERp5 inh -6.
For CCCCn1c(N)c(N(CCOC)C(=O)c2cc(-c3ccc(OC)c(OC)c3)nc3ccccc23)c(=O)[nH]c1=O the results were HDAC3 inh 5, ERAP1 HTS inh 37*, SIRT5 inh 3, ERp5 inh 5 and PDI turbidity 3.
Screening CC1CCc2cc(F)cc3c(=O)c(C(=O)O)cn1c23 (stereo not drawn) returned HDAC3 inh 4, ERAP1 HTS inh 38*, SIRT5 inh 2, ERp5 inh 0 and PDI turbidity 13.
For COc1ccc(NC(=O)Nc2cccc3c2O[C@@H](CN(C)Cc2ccc(Oc4ccccc4)cc2)[C@@H](C)CN([C@H](C)CO)C3=O)cc1 the results were ERAP1 HTS inh -1, SIRT5 inh -1 and ERp5 inh 2.
O=C(Nc1ccnn1C1CCN(C2CCCC2)CC1)c1ccccc1Cl was read as HDAC3 inh 1, ERAP1 HTS inh 0, SIRT5 inh 27*, ERp5 inh 1 and PDI turbidity 4.
